Our source for the Potency and activation values is PubChem BioAssay (Tox21).

Records with an inconclusive call do not appear. A call without a number means that no potency is given here. A number with no mark means an inactive call. Active and inactive are the calls of the source. The call rests on the fitted dose curve; in most records, active means well fitted activation curve with a large enough effect in the signal ratio in the repeat runs (not every such curve was filed as active); inconclusive means weak or mixed curves, or effect the other way; inactive means no such curve, though single readings can be large or run the other way; the % refers to the signal ratio.
Potency means the concentration at half of the fitted maximal effect.

This experiment is described as follows: qHTS assay for small molecule agonists of the antioxidant response element (ARE) signaling pathway (AID 743202). The following applies: HepG2 ARE-bla reporter, beta-lactamase FRET, 16 h; series mostly up to 73.3 µM. The text has this: U.S. Tox21 Program National Center for Advancing Translational Sciences [NCATS] NIH Chemical Genomics Center [NCGC] U.S. Environmental Protection Agency [EPA] National Institutes of Environmental Health Sciences [NIEHS] National Toxicology Program [NTP] U.S. Food and Drug Administration [FDA] Tox21 Assay Overview: Oxidative stress has been implicated in the pathogenesis of a variety of diseases ranging from cancer to neurodegeneration. The antioxidant response element (ARE) signaling pathway plays an important role in the amelioration of oxidative stress. The CellSensor ARE-bla HepG2 cell line (Invitrogen) can be used for analyzing the Nrf2/antioxidant response signaling pathway. Nrf2 (NF-E2-related factor 2) and Nrf1 are transcription factors that bind to AREs and activate these genes. The CellSensor ARE-bla Hep G2 cell line contains a beta-lactamase reporter gene under control of the Antioxidant Response Element (ARE) stably integrated into HepG2 cells. The activation of the report gene under culture conditions can be detected by fluorescence intensity. This cell line has been used to screen the Tox21 10K compound library to identify agonists that induce oxidative stress.
Tox21 Assay Protocol Summary: The ARE-bla cells were dispensed at 2,000 cells/5 ul/well in 1536-well black wall/clear bottom plates using a Multidrop dispenser. After the assay plates were incubated at a 37 C/5% CO2 incubator for 5 hours, 23 nL of compounds dissolved in DMSO, positive controls or DMSO only was transferred to the assay plate by a pin tool. The plates were incubated at 37 C for 16 hours. After 1 uL of LiveBLAzer B/G FRET substrate was added using a Flying Reagent Dispenser, the plates were incubated at room temperature for 2 hours, and fluorescence intensity was measured by an Envision plate reader.
On to `C#Cc1ccc(-c2ccccc2F)cc1`, for which the Potency entry is “inactive”.
On the same count and under the same terms, the entry for `CCO[Si](OCC)(OCC)OCC` is “inactive”; for `COC(=O)c1ccccc1C` it is “inactive”; for `Cc1c(N)cccc1C(F)(F)F` it is “inactive”.
On the same count and under the same terms, the entry for `COc1cccc(OC)c1C(=O)O` is “inactive”.
As for `CC(=O)Oc1cc2c(s1)CCN(C(C(=O)C1CC1)c1ccccc1F)C2` (stereo not given), the Potency entry was “inactive”.
As for `CCOC(=O)NNc1ccc(N(CC)CC(C)O)nn1` (stereo not given), the Potency entry is “inactive”.
`Nc1nc(N)nc(-c2cc(Cl)ccc2Cl)n1`: the Potency entry was “inactive”.
On to `CCC(CC)C(C)CCOC(C)=O` (stereo not given), for which the Potency entry was “inactive”.
Same read-out and setting: the figure for `CCC(C)(CCC(C)C)C(=O)[O][Sn]([CH3])([CH3])[O]C(=O)C(C)(CC)CCC(C)C` (stereo not given) is 30.6 µM (active); for `c1ccc(SSc2ccccc2)cc1` it is “inactive”.
For `CCCCC(CC)COC(=O)CCCCC(=O)OCc1ccccc1` (stereo not given), the Potency result was “inactive”.
The same measure, in the same setting: the same measure for `CCOc1ccc2ccccc2c1C(=O)N[C@@H]1C(=O)N2[C@@H]1SC(C)(C)[C@@H]2C(=O)O`: 4.73 µM (active); for `CCCC1CCC(=O)CC1`: “inactive”.
Consider `Nc1ccc(C(=O)O)c(O)c1`, for which the Potency entry is “inactive”.
As to `O=C(O)c1cc(=O)c2ccccc2o1`, the Potency entry was “inactive”.
The same measure, in the same setting: the entry for `CCc1cccc(CC)c1NC(=O)CN(CC(=O)O)CC(=O)O` is “inactive”; for `O=C(Oc1ccccc1)Oc1ccccc1` it is “inactive”.
Still for that read-out and setting: the same measure for `COC(=O)c1ccccc1OC`: “inactive”; for `[Cl][Pt-2]([Cl])([Cl])[Cl]`: 48.8 µM (active); for `CN1CCCCC1CCN1c2ccccc2Sc2ccc(S(C)=O)cc21` (stereo not given): “inactive”.
On the same count and under the same terms, the entry for `OC[C@@H](O)[C@@H](O)CO` is “inactive”; for `CN(C)C(=O)COC(=O)Cc1ccc(OC(=O)c2ccc(N=C(N)N)cc2)cc1` it is “inactive”.
For the compound `C=C(C)C(=O)OCCCCCCCCCC`, the Potency result is “inactive”.
The same measure, in the same setting: the figure for `CN(C)Cc1cc(C(C)(C)C)c(O)c(C(C)(C)C)c1` is 27.3 µM (active); for `CC(C)(C)C1CCC(=O)CC1` it is “inactive”; for `CC(=O)CC(=O)Nc1ccc(S(=O)(=O)O)cc1` it is “inactive”.
On the same count and under the same terms, the same measure for `CCN(CCN)c1cccc(C)c1`: “inactive”; for `CCCC[P+](C)(CCCC)CCCC`: “inactive”.
For the compound `OCC(F)(F)F`, the Potency result is “inactive”.
Same read-out and setting: the same measure for `Cc1ccc(N/N=c2\c(=O)cc/c(=N\Nc3ccc(S(=O)(=O)O)cc3)c2=O)c(C)c1`: “inactive”.
Still for that read-out and setting: the entry for `C=C(C)c1cccc(C(=C)C)c1` is “inactive”; for `O=C(O)[C@H](O)[C@@H](O)[C@H](O[C@@H]1O[C@H](CO)[C@H](O)[C@H](O)[C@H]1O)[C@H](O)CO` it is “inactive”; for `CC1(C)CCC[C@]2(C)[C@H]3CCO[C@]3(C)CC[C@@H]12` it is “inactive”.
Same read-out and setting: the entry for `CCCCCCCC/C=C\CCCCCCCCN` is “inactive”.
As for `O=C(O)CN(CCN(CC(=O)O)CC(=O)O)CC(=O)O`, the activation was -0.355% [at 3.74 µM].
In the case of `NC(=S)NC(N)=S`, the Potency result was “inactive”.
Same read-out and setting: the entry for `OC1CCCc2ccccc21` (stereo not given) is “inactive”; for `Cl[Si](Cl)(c1ccccc1)c1ccccc1` it is “inactive”.
Same read-out and setting: the same measure for `Nc1nc2c(ncn2COCCO)c(=O)[nH]1`: “inactive”.
